Screen size: about 16,000 compounds; about 130 (0.81%) were called active. Cut-off read from the data, not from the text of the source: active = inhibition above about 75%; inactive = the rest. Many of the other results were omitted from the sample, so actives are more common in it than they were.
These compounds were tested against NADPH oxidase 1 (Homo sapiens) (UniProt Q9Y5S8) (assay: inhibitors of human NADPH oxidase 1 (Nox1) (AID 1792)). Settings: HT29 cells, luminol chemiluminescence ROS; at 6.7 µM; stronger effect = higher value.
Sequence of NADPH oxidase 1 (Homo sapiens) (Q9Y5S8 whole entry, looked up): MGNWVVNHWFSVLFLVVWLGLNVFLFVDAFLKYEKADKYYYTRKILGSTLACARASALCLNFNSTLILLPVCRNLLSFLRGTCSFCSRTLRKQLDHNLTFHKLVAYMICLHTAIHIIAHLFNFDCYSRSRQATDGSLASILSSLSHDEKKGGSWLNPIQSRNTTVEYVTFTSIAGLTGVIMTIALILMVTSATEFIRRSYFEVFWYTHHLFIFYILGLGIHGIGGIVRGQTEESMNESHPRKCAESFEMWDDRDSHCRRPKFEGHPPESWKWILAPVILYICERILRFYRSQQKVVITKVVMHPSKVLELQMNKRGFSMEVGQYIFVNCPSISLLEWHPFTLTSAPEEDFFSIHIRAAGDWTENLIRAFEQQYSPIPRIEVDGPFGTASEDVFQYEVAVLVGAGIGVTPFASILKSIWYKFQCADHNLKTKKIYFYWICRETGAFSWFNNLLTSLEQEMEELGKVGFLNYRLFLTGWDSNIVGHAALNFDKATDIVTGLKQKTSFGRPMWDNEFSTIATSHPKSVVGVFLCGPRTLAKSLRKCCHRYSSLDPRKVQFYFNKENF

inhibition, inactive:
C#CC(C)(CC)OCC(O)CS(=O)(=O)O (configuration not stated) -13.2%
Cc1ccc(NC(=S)C(C#N)C(=O)N2CCCC2)c(C)c1 (configuration not stated) -73.4%
COc1ccccc1N1CCN(C/C(N)=N/O)CC1 -72.5%
Cc1nc(-c2ccccc2)sc1-c1nnc(C2CC2)o1 -8.29%
N#CC(C#N)=C/C=C(/Sc1nc2cc(Cl)ccc2s1)c1ccc(Cl)cc1 -27.8%
O=S(=O)(Cc1cccc(C(F)(F)F)c1)NCc1ccc2c(c1)OCO2 -29.2%
FC(F)(F)c1ccc(/C=N/Nc2nccc(C(F)(F)F)n2)cc1 -24.2%
N/C(Cc1ccc(F)cc1F)=N\OC(=O)c1cccc(C(F)(F)F)c1 -67.4%
N#CNC(N)=Nc1cc(Cl)ccc1Cl -53.6%
CCOC(=O)c1cc(C)nc(Sc2ccccc2NC(=O)Nc2ccc(Cl)cc2)c1C#N 34.3%
Nc1[nH]c(=O)nc2nc[nH]c12 10.8%
O=C1OC2(CCCCC2)OC1c1ccccc1 (configuration not stated) -30.5%
COC(=O)c1ccccc1N(C)C(=O)c1cc(OC)c(OC)c(OC)c1 -18%
COc1ccc(NC(=S)Nc2ccc(OC)cc2)cc1 3.7%
Cc1ccc(OC(=O)c2nn(-c3ccccc3)nc2C)c([N+](=O)[O-])n1 -75.6%
CCCCc1ccc(S(N)(=O)=O)cc1 -14.9%
Cc1[nH]ncc1S(=O)(=O)c1ccc(Cl)cc1 -77.8%
OC(CNCc1ccc2c(c1)OCO2)COc1ccccc1 (configuration not stated) -16.2%
CC(=O)NC(Cc1c[nH]c2ccccc12)C(=O)O (configuration not stated) -15.3%
N#Cc1ccc(N2CCN(C(=O)c3ccco3)CC2)cc1 -5.71%
O=C1CCCCC(=O)c2ccccc2N1 -36.9%
CC(C)(C)c1csc(Sc2ccc([N+](=O)[O-])cc2[N+](=O)[O-])n1 -42.4%
COc1c(/C(N)=N/O)cc(C)c2c1CCC2 8.11%
CSc1sc(C(=O)NC2CC2)c(-c2ccc(Cl)cc2)c1C#N -9.35%
NS(=O)(=O)c1ccc(Oc2c(Cl)cccc2[N+](=O)[O-])cc1 21.2%
O=C1c2ccccc2C(=O)N1CNc1ccc(C2CCCCC2)cc1 -10.4%
COc1ccc(NC(NC(=O)c2ccc(OC)cc2)(C(F)(F)F)C(F)(F)F)cc1 -26.1%
FC(F)(F)c1cc(-c2ccc(Br)cc2)n[nH]1 -47%
CN(C)c1ccc(C=Nc2ccc(S(N)(=O)=O)cc2)cc1 -7.18%
CC1=NCCNC(C)=C1N1CCOCC1 -21.2%
Cc1[nH]c2c(F)cc(F)cc2c(=O)c1I -29.2%
COc1ccc(/C=N/N2CCC(=O)Nc3ccccc32)c(OC)c1 -3%
N#Cc1c(C2CCCCC2)[nH]c(=S)[nH]c1=O -8.73%
CCOC(=O)/C(=N/Nc1ccccc1)C(C)=N -20%
COC(=O)c1ccccc1-c1c2ccc(=O)cc-2oc2cc(O)ccc12 -13%
CN(NS(=O)(=O)CS(C)(=O)=O)c1ncccc1[N+](=O)[O-] -4.72%
Cn1nnnc1SCC(=O)Nc1ccc(OC(F)(F)F)cc1 12%
CC1CN=C(N(Cc2cccnc2)C(=O)Nc2ccc(Cl)c(Cl)c2)S1 (configuration not stated) 11.1%
COC(=O)c1ccc(/C=C2\C(=O)Nc3ccccc32)n1-c1ccc(F)cc1 -9.26%
CCOC(=O)c1c[nH]n2c(=O)c3c(nc12)CCC3 -13%
NS(=O)(=O)c1cc(C(F)(F)F)cc(C(F)(F)F)c1 -30.4%
Cc1oc(-c2ccc(Cl)cc2)cc1C(=O)N1CCOCC1 4.54%
CC(C)(C)c1cc(NC(=O)/C(C#N)=C/c2cccc(Cl)c2Cl)c(C(N)=O)s1 -9.18%
CN(C)/C=N/NC(=O)c1nc(-c2cccc(-n3cccc3)c2)no1 18.8%
CC(=O)N1CCc2cc(NC(=S)Nc3ccccc3Cl)ccc21 11.8%
O=C(NCc1cccnc1)Nc1cccc(NC(=O)NCc2cccnc2)c1F -23.7%
O=C(NNC(=O)C1c2ccccc2Oc2ccccc21)c1cccc(F)c1 -30.2%
COC(=O)c1sc(S(C)=O)c(-c2ccon2)c1C (configuration not stated) -55.1%
COc1cccc2c1c(NS(=O)(=O)c1cn(C)cn1)nn2C -41.2%
FC(F)(F)c1cccc(-n2c(-c3ccncc3)n[nH]c2=S)c1 -29.9%
NNC(=O)c1ccc(Cl)cc1Cl -29.6%
N#Cc1cncc(Br)c1 -66.5%
Cc1c(C(=O)Nc2ccccc2)sc2cc(C(C)(C)C)sc12 4.35%
CCOC(=O)/C(C#N)=C/N/S(C)=N/N=C/c1ccc(N(C)C)cc1 (configuration not stated) 3.26%
O=C1C=C(NNc2ccccc2)CCC1 -9.52%
COc1ccc(Cc2nnc(SC)[nH]c2=O)cc1 -41.8%
COc1cc(OC)nc(/N=C/c2nc(-c3ccccc3)oc2O)n1 16.6%
Cn1nc(-c2ccccc2)cc1N 12.5%
CSc1nc(-n2nc(C)cc2C)nc(-c2ccco2)c1C#N -107%
O=C(CSC(=S)N1CCCCC1)c1c(F)cccc1F 16%
Cc1ccc2oc(-c3cccs3)nc2c1 -69.6%
Fc1ccc(NC(=S)N2CCN=C2Nc2ccc(F)cc2)cc1 -49.7%
O=C(CNC(=O)c1ccccc1F)c1ccc(Br)cc1 -16.2%
Cc1nc(-c2ccccn2)n2nnnc2c1Cl -68.7%
O=S(=O)(Oc1ncccc1C(F)(F)F)c1cccc(F)c1 -33.3%

inhibition, active:
COc1cc(C=C(C#N)C#N)cc(OC(C)=O)c1OC(C)=O 93.6%
COc1cccc(NC(=S)NNC(=S)NC2CC3CCC2C3)c1 (configuration not stated) 87.8%
